The inhibition is the change of the read-out against control, counted positive when it falls.

Molecules are shown by their SMILES. Hit rate of the full screen: of about 220,000 compounds, about 800 (0.36%) were called active.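 The calls were made as follows: active = inhibition above about 30% (limit read from the data); inactive = the rest.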 Many of the other results were omitted from the sample, so actives are more common in it than they were.

Chain of Eukaryotic translation initiation factor 4E (Mus musculus) + Eukaryotic translation initiation factor 4 gamma 1 (Homo sapiens) (P63073 whole entry, looked up, the tested form may be a part): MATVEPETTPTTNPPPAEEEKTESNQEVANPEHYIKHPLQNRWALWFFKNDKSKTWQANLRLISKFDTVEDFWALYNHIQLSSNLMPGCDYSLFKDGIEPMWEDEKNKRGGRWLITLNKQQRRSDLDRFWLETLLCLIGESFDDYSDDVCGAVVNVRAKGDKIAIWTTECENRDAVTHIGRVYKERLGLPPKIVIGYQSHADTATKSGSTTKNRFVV
Chain of Eukaryotic translation initiation factor 4E (Mus musculus) + Eukaryotic translation initiation factor 4 gamma 1 (Homo sapiens) (Q04637 whole entry, looked up, the tested form may be a part): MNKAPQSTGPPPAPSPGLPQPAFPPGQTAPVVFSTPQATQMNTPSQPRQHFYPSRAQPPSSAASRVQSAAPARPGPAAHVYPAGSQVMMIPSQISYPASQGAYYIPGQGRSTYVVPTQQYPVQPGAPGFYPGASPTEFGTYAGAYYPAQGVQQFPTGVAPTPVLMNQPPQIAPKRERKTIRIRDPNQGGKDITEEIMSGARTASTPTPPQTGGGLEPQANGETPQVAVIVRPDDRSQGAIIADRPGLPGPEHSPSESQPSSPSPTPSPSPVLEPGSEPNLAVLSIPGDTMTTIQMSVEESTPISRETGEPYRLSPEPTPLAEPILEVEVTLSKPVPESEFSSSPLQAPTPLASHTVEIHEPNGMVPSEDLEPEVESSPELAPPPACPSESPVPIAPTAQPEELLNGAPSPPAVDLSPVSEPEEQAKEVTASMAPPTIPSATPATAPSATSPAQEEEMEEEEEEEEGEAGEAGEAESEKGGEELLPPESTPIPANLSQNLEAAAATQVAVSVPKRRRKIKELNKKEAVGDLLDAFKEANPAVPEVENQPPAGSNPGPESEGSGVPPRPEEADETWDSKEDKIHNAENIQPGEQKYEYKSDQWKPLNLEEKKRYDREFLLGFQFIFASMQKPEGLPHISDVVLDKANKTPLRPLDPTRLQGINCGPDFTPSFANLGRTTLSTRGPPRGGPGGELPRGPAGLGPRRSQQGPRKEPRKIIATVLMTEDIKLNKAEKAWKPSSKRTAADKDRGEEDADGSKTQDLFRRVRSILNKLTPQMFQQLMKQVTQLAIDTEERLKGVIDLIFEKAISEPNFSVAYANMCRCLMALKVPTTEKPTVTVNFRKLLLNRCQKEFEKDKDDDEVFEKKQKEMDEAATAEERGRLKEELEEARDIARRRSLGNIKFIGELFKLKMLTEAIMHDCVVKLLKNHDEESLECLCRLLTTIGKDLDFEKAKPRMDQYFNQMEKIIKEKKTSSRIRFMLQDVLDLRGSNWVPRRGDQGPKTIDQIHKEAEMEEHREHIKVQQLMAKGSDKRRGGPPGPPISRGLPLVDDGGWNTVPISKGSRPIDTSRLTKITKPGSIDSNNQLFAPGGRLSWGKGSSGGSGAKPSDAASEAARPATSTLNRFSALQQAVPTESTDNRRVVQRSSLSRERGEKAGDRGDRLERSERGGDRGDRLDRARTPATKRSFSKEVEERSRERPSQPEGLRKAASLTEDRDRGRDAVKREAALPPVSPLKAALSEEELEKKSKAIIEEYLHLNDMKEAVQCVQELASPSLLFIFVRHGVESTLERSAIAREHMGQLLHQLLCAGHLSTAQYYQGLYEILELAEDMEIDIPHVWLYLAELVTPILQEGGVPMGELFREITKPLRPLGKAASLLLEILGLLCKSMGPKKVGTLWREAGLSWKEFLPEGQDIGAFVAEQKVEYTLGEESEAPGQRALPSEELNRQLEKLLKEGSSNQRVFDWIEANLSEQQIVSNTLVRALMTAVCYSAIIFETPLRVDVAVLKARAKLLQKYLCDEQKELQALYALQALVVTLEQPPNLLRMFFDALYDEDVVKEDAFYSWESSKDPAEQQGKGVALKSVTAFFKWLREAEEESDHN

The assay concerns the target Eukaryotic translation initiation factor 4E (Mus musculus) + Eukaryotic translation initiation factor 4 gamma 1 (Homo sapiens) (UniProt P63073+Q04637). In words: eIF4E–eIF4G protein interaction inhibitors, primary screen, biochemical, uHTS, TR-FRET, eIF4GI fragment (AID 782).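 Also: 0% = full FRET control wells and 100% = background wells lacking eIF4GI fragment.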 As to conditions: TR-FRET eIF4E-eIF4GI(517-606) binding, 2 h; at 21.7 µM; active compounds read high.
For `Cc1cc(C)c2c(c1)cc(C)c1nnc(SCC(=O)Nc3cc(C)on3)n12`, the inhibition is 0.38% (inactive).
Next, `O=[N+]([O-])c1cccc(-c2nnc3c4ccccc4c4ccccc4n23)c1`: 13.6% (inactive); `CC1(C)C(c2cccs2)=[N+]([O-])C2(CCCCC2=O)N1O` (stereo not given): -4.23% (inactive).
Take `COc1ccc(C(=O)Cn2nnc(-c3ccc(N4CCOCC4)cc3)n2)cc1OC`: the inhibition was -9.64% (inactive).
Regarding `Cn1c(S(=O)(=O)O)nc2ccccc21`, the inhibition was 3.14% (inactive).
Next, `CCn1c(SCC(=O)N/N=C/c2ccccc2OCC(=O)O)nnc1-c1ccc(C(C)(C)C)cc1`: -4.63% (inactive); `O=C(Cc1ccccc1)NCC1OCCc2ccccc21` (stereo not given): -5.93% (inactive).
For the molecule `CC(NCc1nc2ccccc2n1C)C12CC3CC(CC(C3)C1)C2` (stereo not given), the inhibition was 3.84% (inactive).
Turning to `O=c1cc(O)nc(SCc2ccccc2Cl)[nH]1`, the inhibition was -11.7% (inactive).
Regarding `CCCCn1c(O)c(N=NC(=O)Cn2c(C(F)(F)F)nc3ccccc32)c2ccccc21`, the inhibition was 16% (inactive).
As for `Cc1cc(C)n(-c2nnc(N3CCN(c4ccccc4)CC3)nn2)n1`, the figure is 1.58% (inactive); as for `Cc1ccc(S(=O)(=O)NNC(=S)NC(C)(C)C)cc1`, 2.84% (inactive).
As for `O=S(=O)(c1ccc(Cl)cc1)N1CCCN(c2ccc(C(F)(F)F)cn2)CC1`, the inhibition is 2.55% (inactive).
As for `Cc1ccc(SCC(=O)Nc2ccc3c(c2)OCCO3)cc1`, the figure is 0.94% (inactive); as for `Nc1ccc(S(=O)(=O)Nc2nccc(/C=C/c3ccc(Br)s3)n2)cc1`, 0.68% (inactive); as for `COc1ccc(Cc2nnc(NC(=O)Cc3cccs3)s2)cc1`, 30.8% (active).
Next, `CC(Sc1nnnn1C)C(=O)NC(=O)NC1CCCCC1` (stereo not given): 3.38% (inactive).
Next, `CCOc1ccc(/C=N/NC(=O)CSc2ccccn2)cc1O`: -2.92% (inactive).
On to `Cc1ccc(-n2ccc(=O)c(C(=O)O)n2)cc1`, for which the inhibition is 1.06% (inactive).
As for `C=C(C)C(=O)O[C@H]1C/C(C)=C\C(=O)/C=C(\C)[C@H](O)[C@@H]2OC(=O)C(=C)[C@@H]21`, the figure is 2.79% (inactive).
Next, `CC(C)(C)NC(=O)NC(=O)COC(=O)Cc1c(F)cccc1Cl`: 0.46% (inactive); `COc1ccccc1-n1ccnc1SCC(=O)NC(C)(C)C`: -3.84% (inactive).
Consider `CCc1ccc(N(CC(=O)Nc2sc3c(c2C(=O)OC)CCCC3)S(C)(=O)=O)cc1`, for which the inhibition is 1.86% (inactive).
As for `Fc1c(F)c(C(F)(F)F)c(F)c(F)c1N1CCN(c2ccc3nnc(C(F)(F)F)n3n2)CC1`, the figure is 35.1% [fluorescence artefact?] (active); as for `CCCc1c(C(=O)Nc2ccc(F)cc2)cnn1-c1ccccc1`, 2.37% (inactive); as for `CCNC(=S)N1CCN(CCN=CC2=C(O)CC(C)(C)CC2=O)CC1`, 2.72% (inactive).
Next, `Oc1c(C(c2ccccn2)N2CCOCC2)ccc2cccnc12` (stereo not given): 5.26% (inactive); `S=C(NCCc1ccccc1)N1CCn2cccc2C1c1ccncc1` (stereo not given): -2.42% (inactive).
Next, `Cc1cc(C(=O)NNC(=S)NC(C)c2ccccc2)cs1` (stereo not given): -0.45% (inactive); `C=CCn1c(-c2sc(-c3ccccc3)nc2C)n[nH]c1=S`: 3.95% (inactive).
Take `COC(=O)c1c(C)[nH]c(C)c1-c1ccc([N+](=O)[O-])cc1`: the inhibition is 5.04% (inactive).
As to `O=S(=O)(NCCOc1cccc2cccnc12)c1ccc(F)cc1`, the inhibition was -10.8% (inactive).
As for `CCCCOc1ccc(C(=O)NCC(=O)OCC(=O)N2CCN(S(=O)(=O)c3ccc(C)cc3C)CC2)cc1`, the figure is 11.8% (inactive); as for `Cc1ccc(C)c(SCc2nc3sc(C(=O)O)c(C)c3c(=O)[nH]2)c1`, -9.58% (inactive).
As for `CC(=O)Nc1cccc(/C(C)=N/NC(=O)c2c(-c3ccccc3Cl)noc2C)c1`, the figure is 1.91% (inactive); as for `CC(C)(C)NC(=O)C(=O)NN=C1CCCCCCC1`, 39.2% (active); as for `COc1ccc(C2C(C(=O)N3CCN(c4ccc(OC)cc4)CC3)c3ccccc3C(=O)N2C)cc1` (stereo not given), -1.58% (inactive).
Next, `C=C1CCN([C@H](C(=O)NCc2cc(OC)c(OC)c(OC)c2)C(C)C)S(=O)(=O)c2ccccc21`: -2.58% (inactive).
Take `COc1ccc(NC(=S)NC2CCS(=O)(=O)C2)cc1` (stereo not given): the inhibition is 49.7% (active).
Consider `Cc1ccnc(NC(=O)CCCOc2ccccc2)c1`, for which the inhibition was 3.5% (inactive).
Next, `COc1ccnc(Oc2ccccc2)n1`: 15.9% (inactive); `Cc1cccc(N(C)C(=O)c2cc3c(=O)[nH]c4ccc(C)cc4c3s2)c1`: -9.17% (inactive).
Consider `Cc1nc(Cl)c(C#N)c2c1CCCC2`, for which the inhibition is 5.36% (inactive).
Next, `C=CCn1c(-c2ccc3[nH]c(C)c(C)c3c2)n[nH]c1=S`: 31.9% (active); `CCN1CCN(C(c2cccnc2)c2cc(Cl)c3cccnc3c2O)CC1` (stereo not given): 15.4% (inactive).
Next, `COC(=O)Nc1ncc(CN2CCCCC2)s1`: 1.52% (inactive); `Cc1ccc(OCc2n[nH]c(=S)n2-c2ccc(C)cc2)cc1`: 0.42% (inactive).
As for `S=c1[nH]nc(-c2ccco2)n1/N=C/c1ccccc1`, the figure is -0.4% (inactive); as for `CC(C)CNc1ncnc2c1cnn2Cc1ccc(Cl)cc1`, -0.57% (inactive).
As to `Cc1[nH]n(C)c(=O)c1C(=O)c1c(-c2c(Cl)cccc2Cl)noc1C`, the inhibition was -1.16% (inactive).
On to `Cc1ccc(S(=O)(=O)NC(=O)N2CCCN(Cc3ccc(F)cc3)CC2)cc1`, for which the inhibition was 0.62% (inactive).
Consider `Cc1ccc(N(C(=O)c2ccc(CN3CCOCC3)o2)C(C(=O)NCCC(C)C)c2cccs2)c(C)c1` (stereo not given), for which the inhibition is 3.08% (inactive).
For `C/C(CC(=O)Nc1ccc(C)cc1C)=N\NC(=O)C(C)C`, the inhibition was -1.71% (inactive).
For `Cc1cc(C)cc(NC(=O)COC(=O)c2cc(C)oc2C)c1`, the inhibition is -0.87% (inactive).
On to `CC(C)NC(=S)NN=C1CCCCCCCCCCC1`, for which the inhibition was -4.16% (inactive).
`Cc1ccc(OS(=O)(=O)c2ccc(-c3csc(C)n3)s2)c(C)c1`: the inhibition is -1.07% (inactive).
Next, `O=C(c1ccc(F)cc1)N1CCCC(c2nc(-c3cccs3)no2)C1` (stereo not given): 3.08% (inactive); `COc1ccc(-c2nn(-c3ccccc3)cc2/C=C\C(=O)N2CCOCC2)cc1[N+](=O)[O-]`: 1.3% (inactive).
With `CC(C)(C)c1cc(C(=O)NN)n(Cc2ccc(Cl)cc2Cl)n1`, the inhibition was 3.29% (inactive).
In the case of `CC1=C/C(=N\OS(=O)(=O)c2ccccc2)C=CC1=O`, the inhibition is 17.7% (inactive).
As for `CNc1ccc(NC(C)=O)cc1[N+](=O)[O-]`, the figure is -0.25% (inactive).
Consider `O=C(NNS(=O)(=O)c1ccccc1C(F)(F)F)c1cc2ncc(C(F)(F)F)cc2s1`, for which the inhibition is 9.76% (inactive).
For `CCOC(=O)c1c(N)sc2c1CCCC2=O`, the inhibition was -0.22% (inactive).
As for `Cc1cc2nc3c(=O)n(Cc4ccccc4)c(=O)[nH]c3nc2cc1N`, the figure is 7.59% (inactive); as for `C/C(Cn1nnc2ccccc21)=N\OC(=O)c1cc(F)c(F)cc1Cl`, -2.84% (inactive).
As for `O=C(/C=C\c1ccc2c(c1)OCO2)NC1(C(=O)Nc2ccc3c(c2)OCCO3)CCCCC1`, the figure is 3.6% (inactive); as for `Cc1ccnc(NC(=O)C(C)N2C(=O)c3ccccc3C2=O)c1` (stereo not given), 1.43% (inactive); as for `COc1ccc(N2CCN(C(=S)Nc3ccc(S(N)(=O)=O)cc3)CC2)cc1`, 2.56% (inactive).
Next, `CCOC(=O)C1=NN(c2ccc(Cl)cc2)/C(=C/C2=NCCc3cc(OC)c(OC)cc32)S1`: 2.69% (inactive).
As to `CCCn1nc2cc(C(=O)NCc3ccccc3)ccc2c1OCC`, the inhibition is 5.83% (inactive).
For the molecule `Cc1ccc(C(=O)NC(=S)Nc2ccccc2C)cc1`, the inhibition was -1.48% (inactive).
As for `O=C(C1CCCN1S(=O)(=O)c1ccc(Br)cc1)N1CCOCC1` (stereo not given), the figure is -1.1% (inactive).
Regarding `O=C(COc1cccc2ccccc12)Nc1cc(S(=O)(=O)N2CCOCC2)ccc1N1CCOCC1`, the inhibition is -0.21% (inactive).
Take `COc1cc(C(=S)N2CCOCC2)ccc1O`: the inhibition was -0.65% (inactive).
Regarding `CCc1cccc(C)c1NC(=S)N(CCCN1CCN(C)CC1)Cc1cccs1`, the inhibition was -3.86% (inactive).
Next, `C=CCn1c(N)cc(=O)nc1SCC(=O)Nc1cccc2ccccc12`: 30.1% (active); `O=C(Cc1c[nH]c2ccccc12)OCCOC(=O)Cc1c[nH]c2ccccc12`: 0.18% (inactive).
Next, `NC(N)=Nc1nc2ccc(Br)cc2c(=O)[nH]1`: -3.42% (inactive).
For `Cc1ccc(N(C(=O)C(F)(F)F)C(C(=O)NC2CCCCC2)c2ccncc2)cc1C` (stereo not given), the inhibition is 4.58% (inactive).
As for `COc1ccc(CCNS(=O)(=O)c2cccc3cccnc23)cc1OC`, the figure is 4.09% (inactive); as for `COC(=O)c1c(C)c(C)nc(N)c1C#N`, -1.17% (inactive); as for `Cc1c(Cl)cccc1NC(=O)CC1SC(=NCC2CCCO2)NC1=O` (stereo not given), 1.68% (inactive).
As for `CCOc1ccc(-n2cnc3c(=O)[nH]c(N)nc32)cc1`, the figure is -1.7% (inactive).
Next, `NC(N)=NCCCc1cn(CC(=O)N2CCNCC2)nn1`: 0.73% (inactive).
Consider `O=C1C(Cc2ccc(O)cc2)NC(=S)N1Cc1ccccc1` (stereo not given), for which the inhibition was 4.64% (inactive).
In the case of `O=C(CSc1nnc(-c2ccc([N+](=O)[O-])cc2)o1)Nc1ccccn1`, the inhibition is -0.57% (inactive).
Next, `Cc1cccc2cc3c(N)c(C(=O)N4CCCc5ccccc54)sc3nc12`: -0.81% (inactive); `Cc1noc(C)c1CSc1nc2cc(S(=O)(=O)N3CCOCC3)ccc2o1`: 38.2% (active); `C/C(=N\OCC(=O)O)c1ccc(Cl)cc1`: 1.37% (inactive).
Next, `Cc1c(CN2CCC(CO)(CCOc3ccccc3)CC2)[nH]c2ccc(Cl)cc12`: 3.73% (inactive); `O=C(Nc1ccccc1C(F)(F)F)N1CCCC1c1cccnc1` (stereo not given): 0.48% (inactive); `COC(=O)c1cc(NC(=O)c2cc(C(C)(C)C)nn2Cc2cccc(C)c2)ccc1N1CCOCC1`: -1.37% (inactive).
Consider `O=C(Cn1cnc2cc([N+](=O)[O-])ccc2c1=O)NC(=O)NCc1ccccc1`, for which the inhibition was 90.5% (active).
As for `CCOC(=O)CCCNC(=O)COC(=O)c1cc(Br)c(Br)s1`, the figure is -0.44% (inactive); as for `O=C(Cc1cccs1)Nc1nnc(C2CC2)s1`, -4.66% (inactive).

Source of the values: PubChem BioAssay AID782 (Emory University Molecular Libraries Screening Center, 2007).
